# SKN-1 inh: inhibitors of C. elegans SKN-1; inhibition, % at 21.8 µM; C. elegans VP596 Pgst-4::GFP/RFP ratio, acrylamide-induced, 24 h; 360,000 compounds, 0.49% hits;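 active means interference check ratio from 0.5 to 1.5 plus GFP to RFP signal ratio inhibition reaching or exceeding a fixed threshold, cut at about 30% in these data, passing the limit was not always enough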
# MEKK3 PB1 HTS: modulators (inhibitors or enhancers) of MEK5 binding to human MEKK3 PB1 domain | Q99759 | bead-based flow cytometry, Alexa488-MEK5 binding to MEKK3; actives lie on both sides; 0 = blocked by unlabeled MEK5, 100 = vehicle | binding response (% of control), % at 10 µM | 290,000 compounds, 1.4% hits;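 active means binding response more than 3 SD above or below the average of its plate-row segment, actives on both sides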;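 further: Alexa488 bead fluorescence after subtracting the streptavidin-only scavenger bead signal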
# MEKK2 WT-MEK5: raises or lowers MEK5 binding to wildtype human MEKK2 PB1 domain; Q9Y2U5; bead flow cytometry, Alexa488-MEK5 binding to MEKK2 WT; actives lie on both sides; binding response (% of control), % at 10 µM; 290,000 compounds, 1.1% hits; AID 1531; in the data active means binding response below about 67% or above about 130%
# MEKK2 mut-MEK5: signal of MEK5 binding to mutant human MEKK2 PB1 domain; bead flow cytometry, Alexa488-MEK5 binding to MEKK2 mutant; percent response, % at 10 µM; 290,000 compounds, 0.35% hits; AID 1530; in the data active means percent response above about 24%, passing the limit was not always enough
# NRP1-CendR mod: modulators of CendR peptide binding to human neuropilin-1 | AID 602438 | FAM-RPARPAR peptide binding to NRP-1, fluorescence polarization | 360,000 compounds, 0.85% hits | inhibition, % at 25 µM;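 active means inhibition or corrected inhibition above about 18%, plus a signal ratio from 0.5 to 1.5, limit read from the data, passing the limit was not always enough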
# Target sequence (O14786 whole entry, looked up): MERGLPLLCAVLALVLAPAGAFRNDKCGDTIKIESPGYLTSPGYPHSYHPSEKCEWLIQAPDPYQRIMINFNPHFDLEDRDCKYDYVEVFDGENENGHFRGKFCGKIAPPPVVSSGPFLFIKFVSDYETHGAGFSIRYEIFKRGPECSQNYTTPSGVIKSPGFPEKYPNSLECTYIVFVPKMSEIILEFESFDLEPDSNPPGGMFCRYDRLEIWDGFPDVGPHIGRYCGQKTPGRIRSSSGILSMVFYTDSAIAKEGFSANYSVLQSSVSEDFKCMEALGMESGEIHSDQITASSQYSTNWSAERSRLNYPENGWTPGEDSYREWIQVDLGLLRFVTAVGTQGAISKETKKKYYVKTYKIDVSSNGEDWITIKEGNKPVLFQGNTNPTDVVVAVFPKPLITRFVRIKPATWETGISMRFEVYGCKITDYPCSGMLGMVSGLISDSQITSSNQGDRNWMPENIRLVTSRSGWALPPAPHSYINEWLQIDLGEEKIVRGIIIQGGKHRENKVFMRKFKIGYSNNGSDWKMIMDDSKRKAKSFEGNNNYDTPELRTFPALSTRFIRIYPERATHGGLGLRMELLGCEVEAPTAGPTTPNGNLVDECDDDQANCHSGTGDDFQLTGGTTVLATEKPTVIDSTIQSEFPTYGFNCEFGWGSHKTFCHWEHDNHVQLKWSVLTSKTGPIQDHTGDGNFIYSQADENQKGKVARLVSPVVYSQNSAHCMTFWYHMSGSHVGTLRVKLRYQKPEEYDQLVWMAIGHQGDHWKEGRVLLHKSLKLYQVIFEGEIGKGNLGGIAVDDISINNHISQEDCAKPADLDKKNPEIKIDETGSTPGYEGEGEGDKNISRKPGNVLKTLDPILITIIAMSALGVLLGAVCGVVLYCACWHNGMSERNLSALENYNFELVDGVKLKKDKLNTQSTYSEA
# MEKK2wt confirm: raises or lowers MEK5 binding to wildtype human MEKK2, retest | binding response (% of control), % at 10 µM | bead flow cytometry, Alexa488-MEK5 binding to MEKK2 WT; actives lie on both sides | 5,900 compounds, 2.4% hits | shares compounds with MEKK3 PB1 HTS; in the data active means binding response below about 16% or above about 210%; inactive means in between
# MEKK2mut confirm: signal of MEK5 binding to mutant human MEKK2, retest. shares compounds with MEKK3 PB1 HTS. bead flow cytometry, Alexa488-MEK5 binding to MEKK2 mutant. 5,900 compounds, 2% hits. AID 1893. percent response, % at 10 µM; in the data active means percent response mostly above about 71%, no sharp cut-off; inactive means mostly below about 38%;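 further: higher means compound restores mutant binding toward wildtype level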
# MEKK3 confirm: MEKK3-MEK5 PB1 inhibition, single concentration confirmation; shares compounds with MEKK3 PB1 HTS; bead flow cytometry, Alexa488-MEK5 binding to MEKK3; active compounds read low; binding response (% of control), % at 10 µM; 5,900 compounds, 1.8% hits; AID 1894;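 active means binding response below 72% of control, or above a set upper limit, though filed actives all read lower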;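 further: lower values mean stronger disruption of MEK5 binding to MEKK3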
# Numbers stand for hits; 0 = inactive; - = not tested or not shown; [ ] = another dose, or the depositor's remark. An excerpt weighted towards active compounds, which were near 3.2% of everything screened.
SMILES,SKN-1 inh,MEKK3 PB1 HTS,MEKK2 WT-MEK5,MEKK2 mut-MEK5,NRP1-CendR mod,MEKK2wt confirm,MEKK2mut confirm,MEKK3 confirm
Cc1ccc(/C=C/C(=O)NC2=NCCS2)cc1,0,0,144,0,0,0,0,0
COc1ccc(C(=O)N/C(=C\c2cn(S(=O)(=O)N(C)C)c3ccccc23)C(=O)N2CCCC2)cc1,0,-,-,-,0,-,-,-
CC(C(=O)Nc1ccc([N+](=O)[O-])cc1)N1CCN(C/C=C/c2ccccc2)CC1 (stereo not drawn),0,0,0,0,0,-,-,-
Fc1ccc(NC(=S)Nc2ccc(Cl)cc2)cc1,0,141,0,0,0,0,0,0
COc1ccc(C(=O)Nc2ccccc2C(=O)NCCCn2ccnc2)cc1,0,122,0,0,0,0,0,0
O=C(c1cccs1)N1CCc2c([nH]c3ccccc23)C1c1ccccn1 (stereo not drawn),0,0,0,0,0,-,-,-
COc1ccc(-c2cn[nH]c2-c2ccc(OCc3ccc(F)cc3)cc2O)cc1OC,0,0,0,0,0,-,-,-
O=C(CC1CCCCC1)NCc1ccccc1Cl,0,0,0,0,0,-,-,-
NC(=O)CC(NC(=O)c1cccc(Br)c1)c1ccc(N2CCC(N3CCCC3)CC2)c([N+](=O)[O-])c1 (stereo not drawn),0,0,153,0,0,0,0,0
Oc1ccc(C[C@H]2CNC(=S)N2C[C@H]2CCCN2C[C@H](Cc2ccccc2)N2C[C@H](Cc3ccc(O)cc3)N(CCc3ccccc3)C2=S)cc1,0,-,-,-,0,-,-,-
COCCNC(=O)C1(C)CCCN(C(=O)COc2ccccc2)C1 (stereo not drawn),0,-,-,-,0,-,-,-
COC(=O)CSc1ncnc2c1sc1nc(N3CCOCC3)c3c(c12)CCCC3,0,0,0,0,0,-,-,-
O=C(Cn1cc(S(=O)(=O)N2CCN(c3ccccc3F)CC2)c2ccccc2c1=O)NCCCN1CCCCCC1,0,3.0[inhibitor],7.0[inhibitor],0,0,0,0,0
CC(Nc1ccc(Br)cc1)C(=O)N/N=C/c1ccccc1OCc1ccccc1 (stereo not drawn),0,0,0,0,0,-,-,-
CCOCCCNC(=O)C(NC(=O)c1ccc2c(c1)OCO2)c1ccccc1 (stereo not drawn),0,43[inhibitor],0,0,0,0,0,0
CCCCN(C)C(=O)c1sc(=O)n(Cc2c(C)cccc2C)c1C,0,-,-,-,0,-,-,-
COc1ccc(S(=O)(=O)N2CCSC2C)cc1C (stereo not drawn),0,0,0,0,0,-,-,-
CC(=O)c1c(C)[nH]c(C(=O)COC(=O)CCSc2ccccc2)c1C,0,155,0,0,0,0,0,0
CCN(CC)C(=O)COc1ccc2c(-c3ccccc3)cc(=O)oc2c1,0,0,0,0,0,-,-,-
CCOc1ccc(C2=CSC3=NCCN23)cc1Cl,0,0,0,0,0,-,-,-
Cc1ccc(C(=O)N/C(=C\c2cn(C)c3ccccc23)C(=O)NCCCN2CCOCC2)cc1,0,0,0,0,0,-,-,-
Cn1c(=O)c2ncn(CC(=O)N/N=C/c3ccco3)c2n(C)c1=O,0,140,0,0,0,0,0,0
CCc1nc2c(OCC3CCCCC3)cccn2c1N(C)C(=O)c1ccc(C)cc1,0,-,-,-,0,-,-,-
COC(=O)c1sc(NC(=O)COc2cccc(C)c2)nc1C,0,141,0,0,0,0,0,62
CC1CCCN(CCOc2ccc(Br)cc2)C1 (stereo not drawn),0,198,0,0,0,0,0,0
SMILES,SKN-1 inh,MEKK3 PB1 HTS,MEKK2 WT-MEK5,MEKK2 mut-MEK5,NRP1-CendR mod,MEKK2wt confirm,MEKK2mut confirm,MEKK3 confirm
O=C(NNC(=O)c1oc2ccccc2c1-n1cccc1)c1ccco1,0,0,0,0,0,-,-,-
CSCCC(C(=O)NCc1ccccc1)n1c(C2CCN(C(C)=O)CC2)nc2ccccc21 (stereo not drawn),0,-,-,-,0,-,-,-
CCN(CC(=O)NC(C)(C)C)C(=O)CCl,0,136.0,0,0,0,0,0,0
O=C(NCC1CCCO1)C(c1cccnc1)N(C(=O)Cc1cccs1)c1ccccc1 (stereo not drawn),0,-1.0[inhibitor],-10.0[inhibitor],0,0,0,0,0
O=C(CC1NCCc2ccccc21)Nc1ccc(Oc2ccccc2)cc1 (stereo not drawn),0,0,160,0,0,0,0,0
CCCCCCCCN1C(=O)[C@H](CC(=O)NCc2cccc(C(F)(F)F)c2)C[C@@]2(C(=O)OCC)CCCC=C12,0,-,-,-,0,-,-,-
CCN(CC)C(=O)C(=O)Nc1ccc(F)c(Cl)c1,0,75[inhibitor],0,0,0,0,0,0
COC(=O)C[C@@H]1CC[C@H](NC(=O)Nc2ccc(OC)cc2)[C@@H](CO)O1,0,-,-,-,0,-,-,-
CCCCOc1ccc(C(=O)NCC(=O)OCCCOC(=O)CNC(=O)c2ccc(OCCCC)cc2)cc1,0,-,-,-,0,-,-,-
C/C=C(\C)C(=O)NCCN1C2=NC[C@H](Cc3ccccc3)N2C[C@@H]1Cc1ccc(OC)cc1,0,0,153,0,0,0,0,0
Cn1c(O)c(C2=c3ccccc3=NC2=O)[nH]c1=S,0,75[inhibitor],0,0,0,0,0,0
Cc1ccc(NC(=O)CSc2nc3ccccc3c(=O)n2CCCN2CCCCC2)cc1C,0,0,149,0,0,0,0,0
CCOC(=O)c1sc2nc(C(C)C)c3c(c2c1N)CCC3,0,138,0,0,0,0,0,0
CC(=O)Cc1nsc(NC(=O)c2ccc(-c3ccc(Cl)cc3Cl)o2)n1,0,0,0,0,0,-,-,-
COC(=O)CCC(=O)OC1(C)C(=O)C=C2C=C(C3CC3)N(C3CC3)C=C2C1=O (stereo not drawn),0,0,0,0,0,-,-,-
COc1ccccc1-n1c(CNc2c(C)cccc2C)nnc1SCC(=O)N1CCOCC1,0,122,0,0,0,0,0,0
Cc1cc2nc(-c3cccc(Br)c3)c(CC3CCCCC3)n2c(C)c1Br,0,-,-,-,0,-,-,-
Cc1nc(NC(=O)Nc2ccc(Cl)cc2)sc1C,0,0,0,0,0,-,-,-
CC(C)C(N)c1csc(Nc2ccc(C(=O)c3ccccc3)cc2)n1 (stereo not drawn),0,-,-,-,0,-,-,-
O=C(COc1ccccc1)NCc1nnc2c3ccccc3c(-c3ccccc3)nn12,0,149,0,0,0,0,0,0
O=C(NCCCN1CCCC1)c1ccc(Cn2c(=S)[nH]c3ccc(Br)cc3c2=O)cc1,-,0,144,0,-,0,0,0

# Screening results from PubChem BioAssay.
